This is part of a sample that, as a whole, favours compounds with a hit. Of some 83,000 tested, about 20% had one in any assay.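 Plates (96-well) were seeded with cells, treated with compound at one concentration, and incubated for 48 hours before percent growth was determined.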 Unmarked numbers belong to inactive results. Activity calls are given as the source filed them. Rule for the calls: active = growth percent below 10; inactive = the rest.

Some test systems named below: NCI-H23 lung; NCI-H226 lung; NCI-H322M lung; HOP-62 NSCLC; NCI-H460 lung; NCI-H522 lung; A549/ATCC NSCLC; 786-0 renal; COLO 205 colon; DU-145 prostate; K-562 leukemia; MDA-MB-231 breast; RXF 393 renal; SF-268 CNS; SF-295 CNS; SF-539 CNS; UACC-257 melanoma; M14 melanoma; MALME-3M melanoma.
Experiment in all cases: NCI-60 one-dose screen, 48 h (100 = growth as untreated, 0 = no growth, -100 = all killed)
Details in all cases: 10 µM unless noted

On to `C#C[C@]1(O)CC[C@H]2[C@@H]3CC=C4c5sc(-c6ccc7c(c6)OCO7)nc5CC[C@]4(C)[C@H]3CC[C@@]21C`, for which the growth in the experiment on NCI-H23 lung was 6.36% (active); in the experiment on NCI-H226 lung, 32.3%; with NCI-H322M lung, 37.1%; with HOP-62 NSCLC, 11.2%; with NCI-H460 lung, -26.2% (active); in the experiment on NCI-H522 lung, 2.16% (active). Moreover, the growth is 6.31% (active) in the experiment on A549/ATCC NSCLC; -28.9% (active) in the experiment with 786-0 renal; 51.9% in the experiment on COLO 205 colon; 20.1% in the experiment on DU-145 prostate; 32.6% with K-562 leukemia; 51.8% with MDA-MB-231 breast. In addition, the growth is -49.3% (active) in the experiment on RXF 393 renal; 51.7% in the experiment with SF-268 CNS; -47.7% (active) with SF-295 CNS; -36.6% (active) with SF-539 CNS; 17.7% with UACC-257 melanoma.
For `COc1ccc(-c2nc3cccc(O)c3c(=O)n2Cc2ccccc2)cc1COc1ccc(NC(C)=O)cc1`, the growth in the experiment on NCI-H23 lung was 62.5% [3 µM]; with NCI-H226 lung it was 56.2% [3 µM]; in the experiment on NCI-H322M lung, 67.6% [3 µM]; in the experiment with HOP-62 NSCLC, 43.6% [3 µM]; in the experiment on NCI-H460 lung it was 4.9% [3 µM] (active); in the experiment with NCI-H522 lung, 52.5% [3 µM]. Also, the growth was 44.9% [3 µM] in the experiment with A549/ATCC NSCLC; 54.7% [3 µM] with 786-0 renal; 49.8% [3 µM] with COLO 205 colon; 50.2% [3 µM] with DU-145 prostate; 18.9% [3 µM] with K-562 leukemia; 64.2% [3 µM] in the experiment with MDA-MB-231 breast. Further, the growth with RXF 393 renal is 52.6% [3 µM]; in the experiment on SF-268 CNS it was 58.2% [3 µM]; in the experiment with SF-295 CNS it was 23.8% [3 µM]; in the experiment with SF-539 CNS, 40.1% [3 µM]; in the experiment with UACC-257 melanoma, 67.2% [3 µM]; in the experiment on M14 melanoma, 53.8% [3 µM].
In the case of `COc1cc2nc(Cl)nc(Nc3cccc(C4=Nc5c(N)nc(N)nc5NC(c5ccc(Cl)cc5)C4)c3)c2cc1OC` (configuration not stated), the growth was 87.8% in the experiment with NCI-H23 lung; 90.4% in the experiment on NCI-H226 lung; 86.3% with NCI-H322M lung; 18% in the experiment with HOP-62 NSCLC; 2.91% (active) in the experiment on NCI-H460 lung; 34.6% in the experiment with NCI-H522 lung. For the same molecule, the growth in the experiment on A549/ATCC NSCLC is 37.2%; with 786-0 renal, -52.1% (active); in the experiment with COLO 205 colon it was 21.5%; in the experiment with DU-145 prostate, 87.7%; in the experiment on K-562 leukemia it was -22% (active); in the experiment with MDA-MB-231 breast, 72.9%. The growth is 73.6% with RXF 393 renal; 84.2% in the experiment with SF-268 CNS; -23.9% (active) with SF-295 CNS; 89.3% with SF-539 CNS; 87.3% in the experiment on UACC-257 melanoma.
With `COc1ccccc1-n1cc(C#N)c(N)c1C(=O)c1ccc(Br)cc1`, the growth with NCI-H23 lung was 87.8%; in the experiment with NCI-H226 lung it was 94.4%; in the experiment with NCI-H322M lung, 96.7%; in the experiment with HOP-62 NSCLC, 63.5%; with NCI-H460 lung it was 79.7%; with NCI-H522 lung it was 48.7%. The growth was 78.6% with A549/ATCC NSCLC; 91.9% with 786-0 renal; 76.5% in the experiment on COLO 205 colon; 97.3% in the experiment on DU-145 prostate; 20.1% in the experiment on K-562 leukemia; 79.8% with MDA-MB-231 breast. Further, the growth in the experiment with RXF 393 renal was 85.8%; in the experiment with SF-268 CNS it was 89%; with SF-295 CNS it was 45.5%; with SF-539 CNS it was 82.7%; in the experiment with UACC-257 melanoma, 72.5%; in the experiment with M14 melanoma, 42.3%.
As to `NC(N)=Nc1ccc(Nc2cccc(Nc3ccc(Cl)c(C(F)(F)F)c3)c2)cn1`, the growth in the experiment on NCI-H23 lung was 41.7%; in the experiment on NCI-H226 lung, 24.4%; in the experiment on NCI-H322M lung, -6.68% (active); in the experiment with HOP-62 NSCLC it was 19.5%; in the experiment on NCI-H460 lung, -23.9% (active); with NCI-H522 lung it was 8.21% (active). For the same molecule, the growth in the experiment on A549/ATCC NSCLC was 57%; in the experiment on 786-0 renal, 72.6%; in the experiment with COLO 205 colon, -25.1% (active); with DU-145 prostate it was 66.1%; in the experiment with K-562 leukemia it was -2.73% (active); in the experiment with MDA-MB-231 breast, 31%. Further, the growth was 77.6% with RXF 393 renal; 33.1% in the experiment with SF-268 CNS; 11.6% in the experiment with SF-295 CNS; 80.7% in the experiment with SF-539 CNS; 42.9% in the experiment with UACC-257 melanoma; 47.3% in the experiment on M14 melanoma.
As for `CC(C)(C)c1ccc(C(=O)Nc2sc3c(c2C(N)=O)CCC(O)C3)cc1` (configuration not stated), the growth in the experiment on NCI-H23 lung was 66.5%; in the experiment on NCI-H226 lung, 68.7%; in the experiment with NCI-H322M lung, 58.1%; in the experiment on HOP-62 NSCLC, 63%; with NCI-H460 lung it was 17%; with NCI-H522 lung it was 31.2%. The growth is 39.6% with A549/ATCC NSCLC; 15.4% with 786-0 renal; 6.84% (active) in the experiment on COLO 205 colon; 58.6% in the experiment on DU-145 prostate; 6.74% (active) with K-562 leukemia; 65.6% with MDA-MB-231 breast. The growth with RXF 393 renal is 44.5%; in the experiment on SF-268 CNS, 63.2%; in the experiment on SF-295 CNS, -1.38% (active); in the experiment with SF-539 CNS it was 23.3%; in the experiment with UACC-257 melanoma, 36.8%; in the experiment with M14 melanoma, -3.35% (active).
Consider `Cc1cccc(/C=C/C(=O)Nc2ncc(Cc3cccc(C)c3)s2)c1`, for which the growth was 30.4% in the experiment on NCI-H23 lung; 17.7% in the experiment on NCI-H226 lung; 39.9% in the experiment on NCI-H322M lung; 32.1% with HOP-62 NSCLC; 8.64% (active) in the experiment on NCI-H460 lung; -43.2% (active) in the experiment on NCI-H522 lung. The growth was 31.1% with A549/ATCC NSCLC; 21.3% in the experiment with 786-0 renal; -0.745% (active) in the experiment on COLO 205 colon; 8.51% (active) in the experiment on DU-145 prostate; 11.9% with K-562 leukemia; 33.6% with MALME-3M melanoma. Also, the growth is 38.8% in the experiment on MDA-MB-231 breast; 48.2% in the experiment with SF-268 CNS; -1.79% (active) with SF-295 CNS; 4.05% (active) in the experiment with SF-539 CNS; 38.3% in the experiment with UACC-257 melanoma; 0.505% (active) with M14 melanoma.
On to `NC(N)=Nc1ccc(Oc2cccc(Nc3ccc(Br)c(C(F)(F)F)c3)c2)cn1`, for which the growth in the experiment with NCI-H23 lung is -61% (active); with NCI-H226 lung it was -78.1% (active); with NCI-H322M lung, -43.6% (active); in the experiment with HOP-62 NSCLC it was -46.1% (active); in the experiment on NCI-H460 lung, -76.9% (active); in the experiment with NCI-H522 lung, -64.8% (active). The growth with A549/ATCC NSCLC was -23.9% (active); in the experiment with 786-0 renal, -67.8% (active); in the experiment with COLO 205 colon, -73.2% (active); in the experiment on DU-145 prostate it was -94.5% (active); in the experiment with K-562 leukemia, -30.3% (active); in the experiment with MDA-MB-231 breast, -57.6% (active). In addition, the growth in the experiment with RXF 393 renal was -10.5% (active); in the experiment with SF-268 CNS it was 7.02% (active); in the experiment on SF-295 CNS, -86.8% (active); with SF-539 CNS, -50.3% (active); in the experiment with UACC-257 melanoma it was -28.5% (active); in the experiment with M14 melanoma it was -62.1% (active).

The values above are taken from PubChem BioAssay (NCI).
